Among the data in PubChem BioAssay AID1508600 (Functional Genomics Laboratory (NCATS/FGL), 2020) are z-score values, retold here.

Screen size: about 53,000 sequences; about 3,700 (7%) were called active. The sample as a whole holds a higher share of actives than the screen did. A number with no mark means an inactive call.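 How the source made its calls: active means gene knockdowns whose robust z-score for IL-1 alpha signal is at least 2 or at most -2, so actives lie on both sides; inactive means the rest.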

A short description of the test: Components of the Cytosolic LPS Sensing Pathway: Gene Identification via Genome-wide siRNA Screen.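 Further: robust z of the log signal after scaling to non-targeting control siRNA wells of the plate.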 The settings on record: RAW264.7 macrophages, IL-1a HTRF, actives lie on both sides, screened at 100 nM (by protocol), cells primed 5 h with Pam3CSK4 first. Put shortly: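 Read-out: IL-1a HTRF on supernatant, divided by plate negative-control median ×100, log-transformed and converted to robust z-score. Cells were RAW264.7 given 100 nM siRNA, Pam3CSK4-primed 5 hours, then LipidA-transfected 24 hour.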
(In general: TR-FRET usually uses a lanthanide donor and a delayed reading to cut background.)
Turning to GGCCACAGUAAUGGGAAAUTT against Cga, the z-score is -0.208.
For CCACUCAAGAUCGAUACCUTT against Fgd1, the z-score is 0.167.
The result for GGAGCGUACCAUGAUCGAUTT against Parvb reads -2.17 (active); that for GCUACCUUCAGACAAGCACTT against Prss32, -0.877; that for GGACAAAGUGAAUUAUAGCTT against Tmem123, 1.12.
Turning to GGAACACACCAUCAUCCAGTT against H2-Ea, the z-score was 1.29.
The result for GGAUCCUAAUGAGGACAUUTT against Jchain reads 2.75 (active); that for GGGACUCGAGUUUCAUCUATT against Casc1, 0.768; that for GGACUUACUUCCCAUUUCGTT against Gdpd3, 0.297.
GGCGUGUAUCUAUACACACTT against Glp1r: the z-score is 3.1 (active).
To “GGAAAAAUCCAAGAAGCAATT against Zc3h11a” belongs -1.09.
As to GGGAGCUAAGAAGAUUCAUTT against Mul1, the z-score is 0.89.
With “CCAAAGGUGACCACAGAUUTT against Zfp444”, the z-score was 1.13.
To GGCGAUCCACAGGAACUCUTT against Tiam1 belongs -1.23.
With CCAUCCUAGCUGUGGUAAGTT against Olfr554, the z-score was 1.32.
To GAGAGAGGGAAUUUGCUCCTT against Pcdhb8 belongs 2.6 (active); to GCUACUUGCUCAUACAAAGTT against Rag2, 0.65.
Turning to GCUCAAUGUGACAGUGGUGTT against Elane, the z-score is 0.38.
The result for GGAAAGAAAAACGUAGGCGTT against 4933402J07Rik reads -1.16; that for CCUCUGCUACUCUUAUUGUTT against Ttn, -0.523; that for GGCUGAGAAAACCAAAGGGTT against Cfdp1, 1.9.
The result for GGUGAUGAUGUCAUACAAATT against Cav1 reads 3.12 (active).
The result for GGAUUUGUAGUUCAUCUCATT against Olfr77 reads 0.0834; that for GGACAAUUGGGCCAAACUGTT against Mpv17, 0.103.
On to GGACUCUUUUUGUUCUUUGTT against Vgll2, for which the z-score was -1.22.
The result for “CCUUCAACAGAUCUAGAGUTT against Rexo1” reads 2.36 (active).
To GCAAGCUGAGCAUUGAUGATT against Csk belongs 0.0106; to CCCAGGUGUAUUUUACAUATT against D10Wsu102e, -0.00657; to GGAAAUAGAUUUUCAGCUCTT against Dnase2b, 0.138.
As for GGUCUUCUACAACUCGGAATT against Sgpp1, the z-score is -0.146.
Turning to GGGAUAUCUAAUCAAAACCTT against St8sia5, the z-score was -0.131.
In the case of GGCAGCAGUUAAUUUACUUTT against Mmp21, the z-score was -1.71.
The result for GGCUUUGAACAGGAAAGACTT against Ube2z reads -0.417; that for GCCGCUUAUAUGUAUCGCUTT against Adipoq, 2.54 (active); that for GGAUUAUGGUACCAAGCGCTT against Umps, 1.21.
GGAUAAAGGCAAAGACAAATT against Rsrc1: the z-score is 0.891.
The result for GGAACACAAUAGUACAUACTT against Slc2a4 reads 3.98 (active).
For GUUUAACUACAACAAUGAGTT against Dcpp1, the z-score is 1.23.
Consider GGAAAAAGCCAAGCUCAUCTT against Syt3, for which the z-score was -1.5.
Consider CCCACCGAGACACCAUCUUTT against Syne4, for which the z-score is -1.78.
Turning to GGAACGCAAGAACAGAAUGTT against Rps24, the z-score is 0.585.
To GGUGUUCGUCAUAUGGAAUTT against Tex46 belongs 3.71 (active); to GCUGGUGUCUUAUGGCCUATT against 9130008F23Rik, -2.02 (active); to GGUGGGAUGAUCAUAAGUUTT against Ppnr, -0.0428.
The result for GCCAAAGUGUGUGUUGAAGTT against Gng11 reads -0.296; that for GGACCUAAAGAAUUCAUCGTT against Unc79, 0.109.
To GGCAAAGAGAUUGACAUUGTT against Kif2c belongs -0.991; to GGUGCGUCCUGAAAUCAUCTT against Txndc12, -2.52 (active).
On to CCUUUAGAGGAAUUCACUUTT against Npas2, for which the z-score is -0.576.
For the sequence CCCGUACAUUGAGUGCAAUTT against 6330403K07Rik, the z-score is 0.414.
To GCUACUAUCACAUAUGCACTT against Olfr1122 belongs -2.09 (active); to GCUAACGAUAUUUAUCACGTT against Olfr385, -0.474.
Take GGACAAAGAGGAAUGGAUATT against Tank: the z-score is -1.19.
The result for GCAUGGAACAAGGUUGCUCTT against Pa2g4 reads 1.84.
To GGGAGGAGAAAAAUAUUCUTT against Olfr1094 belongs -1.5.
The result for GGCAGACGGUAAUAAACAUTT against Ralgapb reads -1.08.
Take GGAUGAUGUUCCCAUGCAATT against Cdca7l: the z-score was -0.45.
On to GGACAUCCUCUUACAGUGGTT against Zg16, for which the z-score is 0.333.
To GGAGCCAAGUGUGAUUACATT against Pias3 belongs 6.29 (active); to GGAUCCUGAAACAGUUCAATT against Atm, -0.218; to GGAAGCCAAAGAGAAACAATT against Ighmbp2, -0.0223.
The result for GGACAUUGUCAAUAUGCUCTT against Pygm reads 0.633; that for CCUAGUCAUAUUCUACAGUTT against Iqca1l, 0.77.
In the case of GGAGAACACAGGUGGACUUTT against Ppy, the z-score was 0.125.
To “GGAGAGCAAAUUAAGUUCATT against Erc1” belongs 1.01.
Take GCACUAUGGGUGUCAUGGUTT against Mon1a: the z-score is -3.1 (active).
With GGAACAUGACAUUUUUGUCTT against Smdt1, the z-score is -0.561.
The result for GCAACCAUUUAAGAAGACCTT against Tnfrsf9 reads -0.301; that for GCCCAGUACUCCGCUUACATT against Bhlhe23, -2.03 (active); that for GCCAGUCAUUAUAGUUAACTT against Slc47a1, 1.57.
To CCGUAAGAAGGAAAACGCATT against Kcnd1 belongs -0.506; to GGCCAUCAUAUCACCAUUUTT against Rcsd1, 1.6.
To CAAUCCUCAACGAUUACAUTT against Ncor1 belongs 2.05 (active); to CCAAGAGAUUGCUAAUUGCTT against Runx1t1, -0.695; to GGGAAAGUCGUUGAAAUUUTT against Stx18, 0.941.
As to GCUAAUGAAGCAGAGCUGUTT against Olfr1359, the z-score is 0.388.
Turning to “CCAGCUUCCUCGUAAGUGATT against Hsf4”, the z-score was -1.71.
With CCUCAUUGAGUUUUGAAGATT against Dtd2, the z-score is -0.329.
On to GCAAAAGUGUAUCAUGAUGTT against Olfr1052, for which the z-score is -2.17 (active).
As to GGAGAUGAAGUGGACAGACTT against Anapc13, the z-score was 1.02.
With GGUUACCAGAAAAUAACUATT against E130114P18Rik, the z-score is 0.852.
To GGAAAAACUGUGCAAAUAATT against Krt75 belongs 1.26; to GGCAAGAGAAUUCAGAUCUTT against Slc5a1, 2.91 (active); to GGAACAUCAUCAACCACUATT against Olfr911-ps1, -1.53.
As for CCCGAGAUGUAUCAUCUAATT against Krcc1, the z-score is -0.31.
Take GGAAGACUUUCUGGACAUATT against Sgk2: the z-score was 2.44 (active).
With GGACUUUCGAGACAAGCUGTT against Barhl1, the z-score was -1.21.
To GGCAUUGGUGUUUCAUUAATT against Gpm6a belongs 1.2; to AUAAGAUGUUGCUCGGAACTT against Olfr1193, 1.26; to GGUCCCUGUGAACAAGCUGTT against Serpinf1, 1.12.
To GGUUGACUCUACAAAAUACTT against Muc5b belongs -0.656.
To GCAUCAUACCACUGUGUUUTT against Obox1 belongs -1; to GGUCAAGUGCGAGAAACUCTT against Mafb, -0.016.
With GCUGGAAGAAAACUUCUAUTT against Jade2, the z-score is 2.49 (active).
Consider GGUUUUUCGAGUUUUUUCUTT against Msx1, for which the z-score is 1.06.
The result for GCUGUCACUUUGAAUCCCUTT against Nrg1 reads -0.988.
To GGUUCUGAAAGAGUGUUAGTT against Htatsf1 belongs -1.58; to CCUUGUAUGGAGAUAUUCCTT against Aph1b, -0.573; to GGUUGUUUAUGCUUUCUCUTT against Arhgap32, -0.766.
In the case of GGUGGCAGACUGUGUUUAUTT against B3gnt8, the z-score is -2.08 (active).
GGAUGAAGAAAACUGGCUUTT against Tsx: the z-score is -0.764.
To CCCUCACAACUUGAAGGACTT against Ccnk belongs -0.882; to GGUGUCUUUCUUCACUCUUTT against Olfr862, 0.225; to CCAUGUUAGAACUGGGACUTT against Tafa2, 2.44 (active).
As for GGCAUCUCUCCAAUAACCUTT against Fbxw2, the z-score is -1.2.
The result for CCUCUAUGUGAGAUUUGAGTT against Mamdc2 reads -0.917.
With GCGGUAUCCUAGCUGUGAATT against Brsk1, the z-score was -0.0667.
The result for GGCCAGAGGACUAUGUUAUTT against C1s2 reads 1.24.
